From PubChem
Luc counter – Counterscreen for Luciferase (Kinase-Glo TM) Inhibition; Luciferin 4-monooxygenase (Photuris pensylvanica), Q27757; actives 0.28% (n = 200,000); Potency, µM (doses to about 38.3 µM), without a hit: at the highest dose activity change, negative = inhibition, hits mostly inhibitors; Kinase-Glo luciferase, ATP luminescence, 8 min; note: nearly all actives have a fitted effect of over 60% in size
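Compound is pinned into ATP-containing buffer (10 uM ATP, imidazole pH 7.2, 7 mM MgCl2). Kinase-Glo luciferase reagent is then added. Light output is recorded following an 8-min room-temperature incubation.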
IMPase Li inh – qHTS Assay for Identifying the Cell-Membrane Permeable IMPase Inhibitors: Potentiation with Lithium; CHO-M1 cells, IP1 TR-FRET (IP-One), carbachol + lithium; actives 0.35% (n = 210,000); Potency, µM (titrated, usually from 59.4 µM), for inactives: at the highest dose activity, negative = IMPase inhibition, actives largely listed as inhibitors;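 note: IP1 builds up when IMPase is blocked and the TR-FRET signal falls; plate controls were basal vehicle for no effect and high inhibitor control for full effect; nearly all actives have a fitted effect of over 50% in size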
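IP1 accumulation measured by competitive TR-FRET in lysed CHO-M1 cells after 30 min compound exposure at 37C, with a small lithium addition to potentiate weak responses. Hill-equation AC50 from ratio and donor-channel data.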
ALDH1A1 inh – qHTS Assay for Inhibitors of Aldehyde Dehydrogenase 1 (ALDH1A1); Aldehyde dehydrogenase 1A1 (Homo sapiens), P00352; Purified ALDH1A1, NADH fluorescence, propionaldehyde substrate; Potency, µM (series often up to 75.3 µM), inactives show at the highest dose activity, negative = inhibition, usual class: inhibitors; actives 7.3% (n = 220,000); AID 1030, 2008; active = well fitted inhibition curve with a large enough effect, not every such curve was filed as active; inconclusive = small, poorly fitted or top-dose-only effect, or another doubt; inactive = no such curve, though single readings can be large or run the other way;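 note: plate controls were no enzyme wells and a reference inhibitor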
HPGD block – qHTS Assay for Inhibitors of HPGD (15-Hydroxyprostaglandin Dehydrogenase) | 15-hydroxyprostaglandin dehydrogenase [NAD(+)] (Homo sapiens), P15428 | purified HPGD, NADH fluorescence kinetic, PGE2 substrate | Potency, µM, for inactives: at the top dose activity change, negative = inhibition, actives largely listed as inhibitors | actives 4.3% (n = 150,000); active = well fitted inhibition curve with a large enough effect, not every such curve was filed as active; inconclusive = small, poorly fitted or top-dose-only effect, or another doubt; inactive = no such curve, though single readings can be large or run the other way
Target sequence (P15428 whole entry, looked up): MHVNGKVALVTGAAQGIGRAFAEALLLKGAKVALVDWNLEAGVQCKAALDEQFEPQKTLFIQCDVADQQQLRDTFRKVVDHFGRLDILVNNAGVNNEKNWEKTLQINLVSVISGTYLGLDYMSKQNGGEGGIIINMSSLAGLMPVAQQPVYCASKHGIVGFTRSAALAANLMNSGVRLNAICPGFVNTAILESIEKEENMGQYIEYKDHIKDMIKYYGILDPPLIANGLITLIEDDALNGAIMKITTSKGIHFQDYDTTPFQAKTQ
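NADH formation kinetics: reaction with 30 uM PGE2 and 1 mM NAD+ (final), 20 nM enzyme, Tris-HCl pH 8 with Tween 20, after 15 min compound preincubation at room temperature. Fluorescence change, last versus first of five reads.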
LMNA splice mod – qHTS Assay for Modulators of Lamin A Splicing. HeLa LMNA splicing GFP/RFP minigene ratio, 48 h. Potency, µM (highest dose often 46.1 µM), for the others: at the highest dose ratio change, negative = inhibition, usual class: inhibitors. actives 0.01% (n = 200,000). AID 1487, 2009; active = well fitted inhibition curve with a large enough effect in the signal ratio, with a control signal flat, not every such curve was filed as active; inconclusive = small, poorly fitted or top-dose-only effect, or effect the other way, or a change in a side signal; the % refers to the signal ratio
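S3 HeLa cells stably expressing lamin A-EGFP splicing minigene plus DsRed2, 600 cells/well, 48 h compound exposure at 37C. Laser-scanning cytometry; analysed as GFP (500-530 nm)/RFP (575-640 nm) total intensity ratio; 0.5% DMSO vehicle.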
* = called active by the depositor; ? = inconclusive; . = not tested or not shown; [ ] = remark or other dose. Hits are enriched below; roughly 9% of the tested compounds scored in any of these assays. Unless noted, calls come from the whole dose curve; as a rule, active = well fitted curve in the direction sought with a large enough effect; inconclusive = small, poorly fitted or top-dose-only effect, or another doubt; inactive = no such curve, though single readings can be large; an effect the other way counts as inactive or inconclusive. Unless noted, % is set by controls: 0 for no effect and ±100 for the full control effect; potency is the fitted concentration of half-maximal effect.

SMILES | Luc counter | IMPase Li inh | ALDH1A1 inh | HPGD block | LMNA splice mod
COC(=O)c1ccc(C(NC(=O)c2ccccc2)[C@]2(C)C[C@H]2C2CCCCC2)cc1 (stereo not given in full) | -2.0% | 5.2% | 1.26µM* | -7.8% | .
Cc1noc(C)c1COC(=O)c1cnc(Cl)c(Cl)c1 | -0.5% | 6.1% | 0.562µM* | . | 11.0%[46 µM]
O=C(NC(=S)Nc1nc2c(s1)CCCC2)c1ccc(C(=O)c2ccccc2)cc1 | -1.1% | -5.7% | 3.55µM* | -22.9% | ?
CCOC(=O)c1sc(NC(=O)CSc2nccc(C)n2)c(C#N)c1C | -3.6% | 31.0%[38.3 µM] | -1.4% | -8.3% | 2.2%
COc1cccc([C@@H]2Oc3ccc(Br)cc3C[C@H]2OC(=O)NS(=O)(=O)c2ccc(F)cc2)c1 | -4.7% | 14.4% | 3.1% | -9.2% | .
O=C1CS/C(=C/C(=O)c2ccccc2)N1 | -9.1% | -14.6%[38.3 µM] | -6.5% | 20µM* | -2.6%
O=c1c(CCc2ccccc2)nc2cnc(N3CCNCC3)nc2n1C1CC1 | . | 6.3% | ? | . | -3.8%
CC(C(=O)N1CCCc2c1c(=O)oc1ccc(O)cc21)N1CCc2ccccc2C1 (stereo not given) | . | . | ? | . | -1.7%
Cn1cccc1CC(=O)NNC(=S)Nc1ccc(Cl)cc1Cl | -0.2% | -0.3% | 10µM* | 11.2µM* | -14.3%
CC(NC(=O)/C(=C\c1cccc([N+](=O)[O-])c1)NC(=O)c1ccco1)C(=O)O (stereo not given) | -6.0% | 7.0%[38.3 µM] | 6.31µM* | 28.2µM* | 7.9%[0.0737 µM]
Cc1cccc(C)c1NC(=O)CCCN1C(=O)CCn2nc(-c3cn(C)c4ccccc34)cc21 | . | . | . | . | 3.4%[46 µM]
Cc1ccc(S(=O)(=O)N2CCN(C(=O)c3cc(-c4ccc(Br)cc4)n[nH]3)CC2)c(C)c1 | . | . | . | . | 8.1%[46 µM]
O=C(O)/C=C\C(=O)NNC(=O)c1cc(-c2ccccc2)n[nH]1 | . | . | 25.1µM* | . | .
CO[C@H]1COC(=O)[C@@H](CCSC)NC(=O)C/C=C\[C@@H](C)[C@H](OC)COC(=O)[C@@H](OCc2ccccc2)/C=C\[C@@H]1C | . | . | -5.9%[13.5 µM] | . | .
CCCOn1c(OCC(C)C)nc2ccccc2c1=O | -1.3% | 21.5%[38.3 µM] | 22.4µM* | -15.4% | 16.0%
Clc1ccc(OCc2nn3c(-c4ccncc4)nnc3s2)cc1 | -3.1% | 4.9%[38.3 µM] | -0.2% | -26.9% | 11.2%
S=c1[nH]cc(-c2ccccc2)n1-c1ccccc1 | 1.0% | 1.4%[38.3 µM] | 3.16µM* | 25.1µM* | -4.1%
CC(Sc1n[nH]c(N)n1)C(=O)C12CC3CC(CC(C3)C1)C2 (stereo not given) | 1.4% | 10.5%[38.3 µM] | ? | -15.4% | 4.0%
CSc1ncccc1C(=O)NCCc1ccc(Cl)cc1 | 3.3% | 4.2% | 6.0% | . | 2.3%[46 µM]
CNc1cccccc1=S | 4.9% | 29.3%[38.3 µM] | 10µM* | 28.2µM* | 4.6%
COc1cccc(Nc2nc(-c3ccc4c(c3)OCCO4)cs2)c1 | 3.6% | 16.6%[38.3 µM] | ? | -21.7% | ?
O=C(c1ccc(-c2ccc(Cl)cc2)o1)N1CCN(c2ccc([N+](=O)[O-])cc2Cl)CC1 | 1.3% | 10.7% | 3.16µM* | -15.9% | ?
O=[N+]([O-])c1ccc(N2CCCCCC2)c([N+](=O)[O-])c1 | -1.4% | 10.0% | -21.2% | -13.7% | -0.7%
O=c1c(-c2cc(F)cc(F)c2)nc2cncnc2n1Cc1ccc(F)cc1 | -3.6% | 4.6% | ? | -17.5% | .
CN(C)c1nc(OCCNC(=O)Nc2ccccc2)nc(N2CCCCC2)n1 | -0.5% | 9.5% | 0.891µM* | . | .
SMILES | Luc counter | IMPase Li inh | ALDH1A1 inh | HPGD block | LMNA splice mod
CCOc1cc(C(=O)NC(=S)Nc2ccc(Cl)c(C(=O)O)c2)cc(OCC)c1OCC | . | . | 18.9µM* | . | .
COc1ccc(OC)c(-n2c(-c3cc(-c4ccccc4)n[nH]3)n[nH]c2=S)c1 | 0.5% | -4.6% | -11.2% | ? | -10.7%
CCCCn1nnc(NC(=O)c2sc3cc(Cl)ccc3c2Cl)n1 | 1.0% | 10µM* | ? | -25.7% | ?
CN(c1ccc(C(=O)NCCSCc2ccco2)cc1)S(C)(=O)=O | -5.7% | 27.7%[38.3 µM] | 2.51µM* | ? | -1.0%
COCCn1nnnc1CN1CCC(NC(=O)c2ccc(Br)cc2)CC1 | 0.9% | 5.6% | 5.2% | -11.1% | -7.4%
O=C1C2C3C=CC(C3=C(c3ccccc3)c3ccccc3)C2C(=O)N1Cc1ccccc1 (stereo not given) | 7.4% | 16.5%[38.3 µM] | 1.12µM* | 39.8µM* | ?
